Some test systems named below: NCI-H23 lung; NCI-H226 lung; NCI-H322M lung; HOP-62 NSCLC; NCI-H460 lung; HOP-92 NSCLC; NCI-H522 lung; A549/ATCC NSCLC; 786-0 renal; COLO 205 colon; DU-145 prostate; K-562 leukemia; MALME-3M melanoma; MDA-MB-231 breast; RXF 393 renal; SF-268 CNS; SF-295 CNS; SF-539 CNS; UACC-257 melanoma; M14 melanoma.
What all share (assay): NCI-60 one-dose screen, 48 h (100 = growth as untreated, 0 = no growth, -100 = all killed)
Holding throughout (settings): 10 µM unless noted

About 83,000 compounds went through this panel and 20% of them were active in at least one assay; those are over-represented in the sample as a whole.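 Negative percent growth values reflect cell death: -40 means 40% of the cells present at the start died, and -100 means all died.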 Values without a mark were called inactive. Calls of active or inactive are those of the source. How the source made its calls: active means growth percent below 10; inactive means the rest.

The source of these data is PubChem BioAssay (NCI).

`Cc1ccc(C(=O)NN2C(=O)CSC2c2ccc(Cl)cc2)cn1` (centres undefined): the growth is 84.1% in the experiment with NCI-H23 lung; 82.4% in the experiment on NCI-H226 lung; 119% with NCI-H322M lung; 82.2% in the experiment with HOP-62 NSCLC; 101% in the experiment on NCI-H460 lung; 71.1% in the experiment on HOP-92 NSCLC. The growth in the experiment with NCI-H522 lung was 84.3%; with A549/ATCC NSCLC it was 100%; with 786-0 renal, 107%; in the experiment with COLO 205 colon, 105%; in the experiment on DU-145 prostate it was 125%; with K-562 leukemia, 89.8%. Moreover, the growth with MALME-3M melanoma is 140%; in the experiment with MDA-MB-231 breast it was 88.8%; in the experiment with RXF 393 renal it was 95.2%; with SF-268 CNS, 101%; with SF-295 CNS, 66.9%; with SF-539 CNS, 101%. Moreover, the growth with UACC-257 melanoma was 110%.

In the case of `COc1ccc(-n2c(N)c(-c3nc4ccccc4[nH]3)cc(C#N)c2=O)cc1`, the growth was 86.8% in the experiment on NCI-H23 lung; 35.3% in the experiment on NCI-H226 lung; 102% in the experiment on NCI-H322M lung; 90.8% with HOP-62 NSCLC; 87.1% with NCI-H460 lung; 84.7% with HOP-92 NSCLC. Also, the growth was 74.2% in the experiment with NCI-H522 lung; 94.9% with A549/ATCC NSCLC; 92.5% in the experiment with 786-0 renal; 105% with COLO 205 colon; 87.9% with DU-145 prostate; 93.5% with K-562 leukemia. For the same compound, the growth in the experiment on MALME-3M melanoma is 92.1%; in the experiment on MDA-MB-231 breast, 90.8%; in the experiment with RXF 393 renal, 67.2%; in the experiment on SF-268 CNS, 95.8%; in the experiment with SF-295 CNS, 94.1%; in the experiment on SF-539 CNS, 77.2%. Besides, the growth in the experiment on UACC-257 melanoma was 96.4%.

For `CCCCCCn1c(-c2ccc(C(=O)O/N=C(\N)c3ccc(OC)cc3)cc2)nc(-c2ccccc2)c1-c1ccccc1`, the growth is -63.9% (active) with NCI-H23 lung; 62.6% with NCI-H226 lung; 69.4% in the experiment on NCI-H322M lung; 26.4% in the experiment with HOP-62 NSCLC; -10.3% (active) in the experiment on NCI-H460 lung; -63% (active) in the experiment on HOP-92 NSCLC. In addition, the growth was -59% (active) in the experiment on NCI-H522 lung; -33.9% (active) with A549/ATCC NSCLC; -66.8% (active) in the experiment with 786-0 renal; -14% (active) in the experiment with COLO 205 colon; -73.6% (active) in the experiment with DU-145 prostate; -35.3% (active) in the experiment on K-562 leukemia. In addition, the growth with MALME-3M melanoma is -18.2% (active); with MDA-MB-231 breast it was -24% (active); in the experiment on RXF 393 renal it was -59.6% (active); in the experiment with SF-268 CNS, 3.04% (active); with SF-295 CNS it was 1.78% (active); with SF-539 CNS, -84.1% (active). Further, the figures for the growth with UACC-257 melanoma and in the experiment on M14 melanoma were 48.3% and 40.9%, respectively.

`CN1CCN(c2ccc(-c3cc4c(Nc5ccc(F)c(Cl)c5)ncnn4c3)cc2)CC1`: the growth with NCI-H23 lung is 96.2%; with NCI-H226 lung, 89%; in the experiment on NCI-H322M lung, 32.9%; in the experiment with HOP-62 NSCLC, 103%; in the experiment with NCI-H460 lung, 8.58% (active); in the experiment with HOP-92 NSCLC, 76.8%. For the same compound, the growth is 72.5% in the experiment with NCI-H522 lung; 71.4% in the experiment on A549/ATCC NSCLC; 89.6% in the experiment on 786-0 renal; 37% with COLO 205 colon; 44.1% in the experiment on DU-145 prostate; 0.617% (active) with K-562 leukemia. Besides, the growth with MALME-3M melanoma was 28.5%; with MDA-MB-231 breast it was 91.1%; with RXF 393 renal, 79.8%; in the experiment on SF-268 CNS, 69.2%; with SF-295 CNS, 84.8%; with SF-539 CNS, 50.5%. Moreover, the figures for the growth in the experiment on UACC-257 melanoma and in the experiment on M14 melanoma were 69.2% and 66.7%, respectively.

Take `COc1cc(/C=C2\C(=O)Nc3ccc(Br)cc32)cc(OC)c1OC`: the growth with NCI-H23 lung was 63.5%; in the experiment on NCI-H226 lung, 77.1%; with NCI-H322M lung, 76.1%; in the experiment on HOP-62 NSCLC, 85.2%; in the experiment on NCI-H460 lung, 73.3%; in the experiment with HOP-92 NSCLC, 48.2%. Moreover, the growth with NCI-H522 lung was 47%; in the experiment on A549/ATCC NSCLC it was -4.21% (active); in the experiment on 786-0 renal, 84.9%; in the experiment with COLO 205 colon, 70.8%; in the experiment on DU-145 prostate it was 91.8%; with K-562 leukemia, 32.6%. Besides, the growth in the experiment with MALME-3M melanoma was 88.6%; in the experiment on MDA-MB-231 breast it was 65.5%; in the experiment on RXF 393 renal, -13.6% (active); in the experiment with SF-268 CNS, 84%; with SF-295 CNS, 68.6%; in the experiment on SF-539 CNS, 85.6%. Further, the growth in the experiment with UACC-257 melanoma was 17.2%.

In the case of `Nc1ccc(Sc2ccc([N+](=O)[O-])c3nonc23)cc1`, the growth in the experiment with NCI-H23 lung was 95.8%; with NCI-H226 lung it was 96.5%; in the experiment with NCI-H322M lung, 101%; in the experiment with HOP-62 NSCLC, 92.2%; with NCI-H460 lung, 96.7%; with HOP-92 NSCLC, 103%. Also, the growth in the experiment with NCI-H522 lung was 2.03% (active); with A549/ATCC NSCLC, 89.8%; in the experiment with 786-0 renal, 93.5%; in the experiment on COLO 205 colon it was 40.6%; with DU-145 prostate, 97.3%; in the experiment on K-562 leukemia, 26.7%. The growth in the experiment on MALME-3M melanoma is 57%; in the experiment with MDA-MB-231 breast, 92.4%; in the experiment on RXF 393 renal it was 104%; in the experiment with SF-268 CNS it was 98%; in the experiment with SF-295 CNS, 96.9%; with SF-539 CNS, 91.9%. Moreover, in the experiment on UACC-257 melanoma, the growth is 86.9%.

Regarding `O=C(Nc1ccc(Br)cc1F)c1cc(Br)ccc1O`, the growth was 0.13% (active) in the experiment with NCI-H23 lung; -1.23% (active) in the experiment with NCI-H226 lung; -4.81% (active) in the experiment with NCI-H322M lung; 13% in the experiment on HOP-62 NSCLC; 3.37% (active) in the experiment on NCI-H460 lung; -14.6% (active) with HOP-92 NSCLC. The growth in the experiment with NCI-H522 lung was -7.77% (active); in the experiment with A549/ATCC NSCLC it was 8.21% (active); in the experiment on 786-0 renal, 7.72% (active); in the experiment on COLO 205 colon, 85.6%; in the experiment on DU-145 prostate, 20.9%; in the experiment with K-562 leukemia, 10.3%. Also, the growth was -26.4% (active) in the experiment on MALME-3M melanoma; -38.1% (active) with MDA-MB-231 breast; -8.01% (active) in the experiment on RXF 393 renal; 14.5% with SF-268 CNS; -59.7% (active) in the experiment on SF-295 CNS; 9.41% (active) with SF-539 CNS. Further, the growth in the experiment on UACC-257 melanoma is -17.2% (active).

For the compound `O=C(Nc1ccc(Cl)cc1F)c1ccccc1O`, the growth was 17% in the experiment on NCI-H23 lung; 25.6% with NCI-H226 lung; 36.3% in the experiment with NCI-H322M lung; 42.6% in the experiment on HOP-62 NSCLC; 27.5% in the experiment on NCI-H460 lung; -14.5% (active) with HOP-92 NSCLC. Further, the growth with NCI-H522 lung was 11%; with A549/ATCC NSCLC, 46.3%; in the experiment with 786-0 renal, 50.6%; with COLO 205 colon it was 98.2%; in the experiment with DU-145 prostate, 43.1%; with K-562 leukemia it was 29.5%. In addition, the growth was -6.47% (active) in the experiment on MALME-3M melanoma; 39.1% in the experiment on MDA-MB-231 breast; 42.5% in the experiment on RXF 393 renal; 43.1% in the experiment with SF-268 CNS; 69.7% in the experiment on SF-295 CNS; 48.9% in the experiment on SF-539 CNS. In the experiment on UACC-257 melanoma, the growth is 14.1%.
